Data: PubChem BioAssay AID1159580 (chemical genetic matrix, 2015)
Among all 5,500 compounds or so, about 2,000 (36%) were called active. Inconclusive results (about 18%) are left out. No stated cut-off is given here; in the data, active means normalized growth mostly below about 0.91 (no sharp cut-off); inconclusive means no clear call, values can overlap the other calls; inactive means mostly above about 0.92. The list shows a part of the results.

Test: chemical genetic growth profiling, strain panel (AID 1159580);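 further: tested at 20 µM; growth read once vehicle control cultures reached saturation at 30 °C; 1 = growth at the plate median or of vehicle wells; lower values mean less growth of the strain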
Details: S. cerevisiae deletion strains, growth OD

Measured: normalized growth

CCOc1ccc2nc3cc(N)ccc3c(N)c2c1
inactive: locus YBR171W, strain sec66, hits give low values 1.07 | locus YDL005C, strain med2, hits give low values 0.981 | locus YDR001C, strain nth1, hits give low values 0.94 | locus YDR137W, strain rgp1, hits give low values 0.985 | locus YDR159W, strain sac3, hits give low values 1.06 | locus YDR334W, strain swr1, hits give low values 1.03 | locus YDR392W, strain spt3, hits give low values 0.803 | locus YEL061C, strain CIN8 (second series), hits give low values 0.997 | locus YER111C, strain swi4, hits give low values 0.987 | locus YGL167C, strain pmr1, hits give low values 1.03 | locus YGL240W, strain doc1, hits give low values 1.06 | locus YHR030C, strain SLT2, hits give low values 0.967 | locus YHR079C, strain IRE1, hits give low values 0.89 | locus YJL095W, strain BCK1, hits give low values 0.935 | locus YJL115W, strain asf1, hits give low values 0.987 | locus YJL154C, strain vps35, hits give low values 0.97 | locus YJR066W, strain TOR1, hits give low values 0.851 | locus YLR113W, strain HOG1, hits give low values 0.961 | locus YLR262C, strain YPT6 (second series), hits give low values 0.891 | locus YLR357W, strain rsc2, hits give low values 1.09 | locus YMR125W, strain sto1, hits give low values 0.892 | locus YNL183C, strain NPR1, hits give low values 0.875 | locus YNL322C, strain KRE1 (second series), hits give low values 1 | locus YNR049C, strain mso1, hits give low values 1 | locus YOR231W, strain MKK1, hits give low values 0.901 | locus YPL256C, strain CLN2, hits give low values 1.03
active: locus YAL021C, strain ccr4, hits give low values 0.749 | locus YAL026C, strain drs2, hits give low values 0.607 | locus YAL030W, strain snc1, hits give low values 0.63 | locus YBL061C, strain skt5, hits give low values 0.745 | locus YBR009C, strain hhf1, hits give low values 0.353 | locus YBR023C, strain chs3, hits give low values 0.721 | locus YBR231C, strain swc5, hits give low values 0.702 | locus YBR279W, strain paf1, hits give low values 0.51 | locus YCL011C, strain gbp2, hits give low values 0.447 | locus YCL016C, strain dcc1, hits give low values 0.462 | locus YCL061C, strain MRC1, hits give low values 0.846 | locus YCL069W, strain vba3, hits give low values 0.834 | locus YCR088W, strain abp1, hits give low values 0.695 | locus YDL040C, strain nat1, hits give low values 0.779 | locus YDR069C, strain doa4, hits give low values 0.696 | locus YDR195W, strain ref2 0.823 | locus YDR297W, strain sur2, hits give low values 0.705 | locus YDR335W, strain msn5, hits give low values 0.907 | locus YEL003W, strain gim4, hits give low values 0.534 | locus YEL037C, strain rad23, hits give low values 0.785 | locus YER015W, strain faa2, hits give low values 0.641 | locus YER016W, strain bim1, hits give low values 0.679 | locus YER155C, strain BEM2 (second series), hits give low values 0.856 | locus YFR010W, strain ubp6, hits give low values 0.683 | locus YGL173C, strain kem1, hits give low values 0.677 | locus YGL227W, strain vid30, hits give low values 0.754 | locus YGL253W, strain hxk2, hits give low values 0.761 | locus YHR013C, strain ard1, hits give low values 0.747 | locus YHR027C, strain rpn1, hits give low values 0.618 | locus YHR142W, strain chs7, hits give low values 0.801 | locus YJL092W, strain hpr5, hits give low values 0.803 | locus YJL095W, strain BCK1 (second series), hits give low values 0.785 | locus YJL129C, strain trk1, hits give low values 0.648 | locus YJL164C, strain tpk1, hits give low values 0.379 | locus YJL166W, strain qcr8, hits give low values 0.583 | locus YJL187C, strain SWE1, hits give low values 0.846 | locus YKL160W, strain elf1, hits give low values 0.733 | locus YKR026C, strain gcn3, hits give low values 0.864 | locus YKR091W, strain srl3, hits give low values 0.875 | locus YLL001W, strain dnm1, hits give low values 0.662 | locus YLL026W, hits give low values 0.508 | locus YLL041C, strain sdh2, hits give low values 0.863 | locus YLR027C, strain aat2, hits give low values 0.481 | locus YLR221C, strain rsa3, hits give low values 0.541 | locus YLR258W, strain gsy2, hits give low values 0.529 | locus YLR320W, strain mms22, hits give low values 0.742 | locus YLR342W, strain FKS1, hits give low values 0.866 | locus YLR370C, strain arc18, hits give low values 0.704 | locus YLR384C, strain iki3, hits give low values 0.85 | locus YML120C, strain ndi1, hits give low values 0.252 | locus YMR058W, strain fet3, hits give low values 0.587 | locus YMR129W, hits give low values 0.659 | locus YMR205C, strain PFK2, hits give low values 0.751 | locus YMR231W, strain pep5, hits give low values 0.883 | locus YNL071W, strain lat1, hits give low values 0.909 | locus YNL209W, strain ssb2, hits give low values 0.53 | locus YNL248C, strain rpa49, hits give low values 0.827 | locus YOR001W, strain rrp6, hits give low values 0.365 | locus YOR070C, strain gyp1, hits give low values 0.607 | locus YOR080W, strain dia2, hits give low values 0.876 | locus YOR083W, strain WHI5, hits give low values 0.58 | locus YOR106W, strain vam3, hits give low values 0.489 | locus YOR265W, strain rbl2, hits give low values 0.61 | locus YOR270C, strain vph1, hits give low values 0.707 | locus YOR290C, strain snf2, hits give low values 0.441 | locus YPL051W, strain arl3, hits give low values 0.653 | locus YPL078C, strain atp4, hits give low values 0.813 | locus YPL106C, strain sse1, hits give low values 0.719 | locus YPL240C, strain hsp82, hits give low values 0.623
